Source: PubChem BioAssay (NCI)
The panel holds about 83,000 compounds, 20% with a hit somewhere; the sample as a whole holds those more often.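 Compound tested at a single concentration for 48 hours in 96-well plates; a percent growth value below 10 was scored as active.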 Unmarked numbers belong to inactive results. The source made the active and inactive calls.

Legend:
Assay in all cases: NCI-60 one-dose screen, 48 h (100 = growth as untreated, 0 = no growth, -100 = all killed)
Settings in all cases: 10 µM unless noted
[1] = tested on: NCI-H23 lung
[2] = tested on: NCI-H226 lung
[3] = tested on: NCI-H322M lung
[4] = tested on: HOP-62 NSCLC
[5] = tested on: NCI-H460 lung
[6] = tested on: HOP-92 NSCLC
[7] = tested on: NCI-H522 lung
[8] = tested on: A549/ATCC NSCLC
[9] = tested on: 786-0 renal
[10] = tested on: COLO 205 colon

Row | SMILES | growth [1] | growth [2] | growth [3] | growth [4] | growth [5] | growth [6] | growth [7] | growth [8] | growth [9] | growth [10]
1 | Cc1cc(NN=C(c2ccc(O)cc2)c2ccc(O)cc2)c([N+](=O)[O-])cc1[N+](=O)[O-] | 31.9% | 99.2% | 59.1% | 54.2% | 27.3% | 40% | 15.4% | 11.8% | -5.42% (active) | 98.6%
2 | CC1(C)NCCC[C@]2(C)[C@H]3C=CC4=C5C[C@](C)(CO)CC[C@]5(C)CC[C@@]4(C)[C@]3(C)CC[C@@H]12 | -84.9% [100 µM] (active) | -59.1% [100 µM] (active) | -99.7% [100 µM] (active) | -74.5% [100 µM] (active) | -81.6% [100 µM] (active) | -76.4% [100 µM] (active) | -75.6% [100 µM] (active) | -66.5% [100 µM] (active) | -72% [100 µM] (active) | -55.9% [100 µM] (active)
3 | COC(=O)c1cc(O)c2c(c1C(=O)OC)C[C@H]1[C@@H]3CC=C4C[C@@H](O)CC[C@]4(C)[C@H]3CC[C@]21C | 46% | 70.6% | 66% | 20.4% | 64.6% | 18.6% | 50% | 38.5% | -56.1% (active) | 83.1%
4 | COc1ccc2c(c1)c(-c1noc(-c3cn(C)c4ncc(F)cc34)n1)cn2C | 75.4% | 108% | 57% | 55.7% | 18.5% | 69.9% | 79% | 21.5% | 50.8% | 88.3%
5 | CC1(C)CC[C@]2(C(N)=O)CC[C@]3(C)C(=CC[C@@H]4[C@@]5(C)C/C(=C/c6cccnc6)C(=O)C(C)(C)[C@@H]5CC[C@]43C)[C@@H]2C1 | -2.72% [100 µM] (active) | -36.8% [100 µM] (active) | -57.3% [100 µM] (active) | -55.5% [100 µM] (active) | -51.8% [100 µM] (active) | -50.7% [100 µM] (active) | -59.7% [100 µM] (active) | -35.9% [100 µM] (active) | -38.4% [100 µM] (active) | -57.6% [100 µM] (active)
6 | COc1cccc(-c2[nH]c(=S)ncc2C(=O)c2ccccc2)c1 | 97% | 102% | 99.9% | 78.8% | 91.9% | 102% | 70.9% | 88.4% | 100% | 84.7%
7 | COc1ccc2nc3cc(Cl)ccc3c(Nc3ccc(O)cc3)c2c1 | 72.8% | 74.4% | 90.5% | 68.8% | 23.1% | 78.9% | 72.5% | 46.6% | 84% | 76.8%
8 | CCN(CC)CCS(=O)(=O)CCNc1ccnc2cc(Cl)ccc12 | -18.4% (active) | 30.1% | 56.8% | 22.5% | 2.87% (active) | 26.4% | -50.5% (active) | 71.9% | 10.2% | -44.5% (active)
9 | Cn1c(=O)c(C#N)c(-c2ccco2)n2c(S(=O)(=O)Cc3ccccc3)nnc12 | 94.3% | 122% | 89.1% | 104% | 79.9% | 92.8% | 81.2% | 92.8% | 81.1% | 111%
10 | CCOc1cccc2c(NC(C)CCCN(CC)CC)c(C)cnc12 (stereo not given) | 110% | 103% | 91.8% | 98.9% | 110% | 97% | 94.7% | 91.4% | 103% | 77.1%
11 | CC(C)(C)OC(=O)N1C=C/C(=C\Cn2cc(-c3ccccc3)nn2)CC1 | 65% | 72% | 80.9% | 89.3% | 84.7% | 62.9% | 74.6% | 83.8% | 79.6% | 109%
12 | CN(C)CCCNc1nc(-c2cccc(C(Cl)(Cl)Cl)c2)nc(C(Cl)(Cl)Cl)n1 | 101% | 109% | 93.7% | 111% | 108% | 53% | 94.9% | 105% | 99% | 119%
13 | O=C(O)CSCc1nnc2n(Cc3ccccc3)c(=O)c3c4c(sc3n12)CCCC4 | 90.8% | 87.2% | 101% | 139% | 111% | 74.5% | 63.7% | 93.7% | 132% | 88.2%
14 | O=C1CC(c2ccc3c(c2)OCO3)Nc2ccccc21 (stereo not given) | 40.2% | 65.3% | 51.3% | 24.2% | 10.5% | 20.5% | 19.8% | 21.8% | 42.2% | -16.4% (active)
15 | Cc1cccc(C[C@H](NC(=O)Nc2ccc(Cl)cc2F)C(=O)N[C@@H]2C(=O)N3C[C@H](O)C[C@H]3C(=O)N3CCN(C)C[C@H]3C(=O)N[C@@H](C)C(=O)N3C[C@H](C)C[C@H]3C(=O)O[C@H]2C)c1 | 35.3% | 45.2% | 65.7% | 34.3% | 27.7% | 33.2% | 33.2% | 35.6% | 66.6% | 11.2%
16 | O=C(N[C@@H]1CCCc2ccccc21)[C@H](CCC(=O)N1CCN(C2CCCCC2)CC1)N1C(=O)[C@@H](N2C(=O)OC[C@@H]2c2ccccc2)[C@H]1/C=C/c1ccccc1 | 57.7% | 64.4% | 34.6% | 61.3% | 29.4% | 2.75% (active) | 52.3% | 28% | 42.1% | 34.4%
17 | Fc1cc2[nH]ncc2c2c3c(c(-c4cn[nH]c4)nc12)CCCC3 | -14.5% (active) | 1.53% (active) | 2.77% (active) | -10.6% (active) | 1.29% (active) | -7.43% (active) | -9.92% (active) | 1.75% (active) | 12.1% | -43.8% (active)
18 | CC(C)=CCC[C@](C)(O)[C@H]1CC[C@]2(C)[C@@H]1CC[C@@H]1[C@@]3(C)CC[C@H](OC(=O)CCC(=O)O)C(C)(C)[C@@H]3CC[C@]12C | 16.9% [100 µM] | 27.4% [100 µM] | 27.4% [100 µM] | -5.43% [100 µM] (active) | 4.47% [100 µM] (active) | 13.3% [100 µM] | 9.19% [100 µM] (active) | 19.5% [100 µM] | 23% [100 µM] | 12.9% [100 µM]
19 | CCCCOC(=O)c1cccc([N+](=O)[O-])c1 | 101% | 104% | 106% | 109% | 107% | 99.8% | 92.7% | 107% | 112% | 115%
20 | CC(C)[N+](C)(C)CC(O)COc1cccc2ccccc12 (stereo not given) | 95.5% | 107% | 112% | 106% | 109% | 81.4% | 114% | 101% | 121% | 104%
21 | CCOc1ccc(S(=O)(=O)Nc2ccc3c(c2)N(S(=O)(=O)CC)CCC3)cc1 | 87.5% | 87% | 86.8% | 69.9% | 52.6% | 86.1% | 68.4% | 84.3% | 96% | 62.6%
22 | CC(C)(C)c1cc(C(=O)Nc2cc3ccccc3cc2C(=O)NCCN)cc(C(C)(C)C)c1 | -52.4% (active) | -51.9% (active) | -78.3% (active) | -80.8% (active) | -70.4% (active) | -70.3% (active) | -47.3% (active) | -60.7% (active) | -92% (active) | -80.9% (active)
23 | C=C(C)[C@@H]1CC[C@]2(C(=O)NCCCN)CC[C@]3(C)[C@H](CC[C@@H]4[C@@]5(C)CC[C@H](O)C(C)(C)[C@@H]5CC[C@]43C)[C@@H]12 | -8.47% [100 µM] (active) | 36.6% [100 µM] | -68.8% [100 µM] (active) | -26.8% [100 µM] (active) | -43.2% [100 µM] (active) | -55.5% [100 µM] (active) | -17% [100 µM] (active) | -4.7% [100 µM] (active) | -22.6% [100 µM] (active) | 7.82% [100 µM] (active)
